Reference: PubChem BioAssay (EPA / NIEHS)
Activity calls are given as the source filed them. Rule for the calls: active = hit-call score of the fitted dose curve at least 0.9, where 1 is the maximum; inactive = score below 0.9.

Key:
[1] = ATG_E_Box_CIS: Attagene CIS-FACTORIAL HepG2 Assay for human Enhancer Box (E-box) (AID 2282936); conditions: HepG2 E-box cis-reporter transcription, actives raise or lower the signal
Outline: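 First, HepG2 cells receive multiple cis-regulated reporter constructs by transient transfection. Next, chemicals are applied for 24 h. Finally, reporter mRNA is quantified via RT-PCR and capillary electrophoresis, with DMSO as baseline.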

[2] = ATG_M_61_CIS: Attagene CIS-FACTORIAL HepG2 Assay for M61 Transcription Factor (Internal Marker) (AID 2282937); conditions: HepG2 Attagene CIS-FACTORIAL M61 internal marker reporter; actives raise or lower the signal
Outline: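 This endpoint serves as an internal background control within a multiplexed HepG2 cis-reporter panel. Cells are exposed for 24 h; reporter mRNA is amplified, fluorescently labelled and sized by capillary electrophoresis, with DMSO as negative control.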

[3] = ATG_EGR_CIS: Attagene CIS-FACTORIAL HepG2 Assay for human Early Growth Response 1 (EGR1) (AID 2282938); conditions: HepG2 Attagene CIS-FACTORIAL EGR reporter mRNA; actives raise or lower the signal
Outline: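 HepG2, transient MRTU transfection (cis promoters), 24 h compound. RNA → RT (oligo-dT) → PCR → 6-FAM labelling → HpaI cut → CE fluorescence. Bidirectional fit, DMSO baseline.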

[4] = ATG_M_19_CIS: Attagene CIS-FACTORIAL HepG2 Assay for M19 Transcription Factor (Internal Marker) (AID 2282939); conditions: HepG2 Attagene CIS-FACTORIAL M19 internal marker reporter; actives raise or lower the signal
Outline: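 Readout: fluorescent reporter-transcript fragments by capillary electrophoresis after RT-PCR. Human HepG2 liver cells carried transfected MRTU constructs reporting endogenous transcription-factor activity; exposure 24 h. Gain or loss of signal fitted relative to DMSO.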

[5] = ATG_ERE_CIS: Attagene CIS-FACTORIAL HepG2 Assay for Estrogen Response Element (ERE) (AID 2282940); conditions: HepG2 ERE cis-reporter, Attagene RNA transcript; actives raise or lower the signal
Outline: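 Readout: reporter mRNA induction by RT-PCR, FAM-labelled primer extension, HpaI digestion and capillary electrophoresis, 24 h after dosing transfected HepG2 cells. Endogenous transcription factors act on cis-element-regulated reporters. Gain or loss fitted against DMSO.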

[6] = ATG_Ets_CIS: Attagene CIS-FACTORIAL HepG2 Assay for human Erythroblast Transformation Specific (ETS) (AID 2282941); conditions: HepG2 ETS cis-reporter transcription, actives raise or lower the signal
Outline: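 Steps: transfect HepG2 with multiple reporter units; treat compound 24 h; isolate RNA, DNase-treat, reverse-transcribe; PCR-amplify, label with 6-FAM, digest with HpaI; separate by capillary electrophoresis. Activity fitted both directions versus DMSO.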

[7] = target: Hepatocyte nuclear factor 3-beta (Homo sapiens) (UniProt Q9Y261); experiment: ATG_FoxA2_CIS: Attagene CIS-FACTORIAL HepG2 Assay for human Forkhead box A2 (FOXA2) (AID 2282942); conditions: HepG2 cis-reporter transcription factor activity, 24 h; actives raise or lower the signal
Outline: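 Cells: HepG2, transient multiplex reporter transfection. Exposure 24 h. Detection: reporter-specific RT-PCR, fluorescent labelling, restriction digest, capillary electrophoresis. Analysis: bidirectional curve fit, DMSO as negative control.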

[8] = ATG_FoxO_CIS: Attagene CIS-FACTORIAL HepG2 Assay for human Forkhead box O (FoxO) (AID 2282943); conditions: HepG2 Attagene cis-reporter, FoxO element, mRNA; actives raise or lower the signal
Outline: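 Read-out: fluorescence of 6-FAM-labelled reporter cDNA fragments resolved by capillary electrophoresis. Transiently transfected HepG2 cells were dosed for 24 h; activity fitted in both directions relative to DMSO controls.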

[9] = ATG_GATA_CIS: Attagene CIS-FACTORIAL HepG2 Assay for human GATA Binding Protein (AID 2282944); conditions: HepG2 GATA cis-element reporter, Attagene multiplex mRNA; actives raise or lower the signal
Outline: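 Read-out: fluorescent reporter mRNA fragments resolved by capillary electrophoresis after RT-PCR. Human liver HepG2 cells carried transiently transfected cis-regulated reporter constructs; chemicals incubated 24 h; gain or loss of signal fitted relative to DMSO.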

[10] = ATG_GLI_CIS: Attagene CIS-FACTORIAL HepG2 Assay for human Zinc Finger Protein GLI1 (AID 2282945); conditions: HepG2, Attagene cis-factorial reporter mRNA, GLI element; actives raise or lower the signal
Outline: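 Transiently transfected HepG2 cells report endogenous transcription factor activity via cis-element-driven reporter units. After 24 h compound exposure, reporter mRNA was measured by RT-PCR with capillary electrophoresis; bidirectional fitting against DMSO baseline.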

Measured: AC50

Hepatocyte nuclear factor 3-beta (Homo sapiens), sequence (Q9Y261 whole entry, looked up): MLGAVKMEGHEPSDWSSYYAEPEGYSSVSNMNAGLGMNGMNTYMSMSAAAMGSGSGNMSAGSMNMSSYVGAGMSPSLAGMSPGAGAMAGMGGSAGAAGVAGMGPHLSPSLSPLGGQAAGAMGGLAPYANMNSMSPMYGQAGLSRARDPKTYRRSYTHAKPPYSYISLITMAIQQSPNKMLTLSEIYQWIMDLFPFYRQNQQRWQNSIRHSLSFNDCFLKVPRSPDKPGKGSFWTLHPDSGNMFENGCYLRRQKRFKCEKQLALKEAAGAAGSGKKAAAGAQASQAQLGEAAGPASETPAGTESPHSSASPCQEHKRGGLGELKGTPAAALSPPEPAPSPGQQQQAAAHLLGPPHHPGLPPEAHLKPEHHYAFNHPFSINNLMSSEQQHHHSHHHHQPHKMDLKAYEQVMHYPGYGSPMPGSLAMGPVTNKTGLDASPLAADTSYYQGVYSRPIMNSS

COC(=O)/C=C/C(C)=C\C=C\C(C)=C\C=C\C=C(C)\C=C\C=C(C)\C=C\C(=O)O
inactive: all assays above

Cc1ccc2c(c1)C(=O)c1ccccc1C2=O
active: [5] 12.2 µM
not listed: [10]
inactive: all other assays above

O=C(Cl)c1cc(C(=O)Cl)cc(C(=O)Cl)c1
active: [1] 138 µM
not listed: [10]
inactive: all other assays above

CO[Si](CCC1CCC2OC2C1)(OC)OC (configuration not stated)
not listed: [10]
inactive: all other assays above

O=C1CCCC1
not listed: [10]
inactive: all other assays above

CCCCCCCCCCc1ccccc1
inactive: all assays above

CC(=O)Nc1nnc(S(N)(=O)=O)s1
not listed: [10]
inactive: all other assays above

Cc1cccc(C(=O)O)c1
inactive: all assays above

O=CC1CC1
not listed: [10]
inactive: all other assays above

CC(CC=O)CCCC(C)(C)O (configuration not stated)
not listed: [10]
inactive: all other assays above

OCCNCc1ccccc1
not listed: [10]
inactive: all other assays above

[Cl][Bi]([Cl])([c]1ccccc1)([c]1ccccc1)[c]1ccccc1
active: [1] 3.68 µM | [3] 6.3 µM | [8] 4.47 µM
inactive: all other assays above

CNC(=S)N(C)C
not listed: [10]
inactive: all other assays above

N[C@H]1C(O)O[C@H](CO)[C@H](O)[C@@H]1O (some centres not stated)
active: [5] 39.9 µM
inactive: all other assays above

O=C(O)c1ccccc1Nc1cccc(C(F)(F)F)c1
active: [1] 89.2 µM
not listed: [10]
inactive: all other assays above

Cc1cc(C)c(C)cc1C
not listed: [10]
inactive: all other assays above

[Cl][In]([Cl])[Cl]
active: [5] 163 µM
not listed: [10]
inactive: all other assays above

O=C(OCC1CCC2OC2C1)C1CCC2OC2C1 (configuration not stated)
inactive: all assays above

O=S(=O)(O)c1ccccc1C=Cc1ccc(-c2ccc(C=Cc3ccccc3S(=O)(=O)O)cc2)cc1
active: [1] 40.6 µM
inactive: all other assays above

CC(=O)[C@H]1[C@H](C#N)C[C@H]2[C@@H]3CC=C4C[C@@H](O)CC[C@]4(C)[C@H]3CC[C@@]21C
inactive: all assays above

CC(C)(C)c1ccc(-c2ccc(C(C)(C)C)cc2)cc1
not listed: [10]
inactive: all other assays above

C=C(C)[C@@H]1CCC2=CCC[C@@H](C)[C@]2(C)C1
active: [5] 57.2 µM
inactive: all other assays above

CC(C)=CC1CC(C)CCO1 (configuration not stated)
inactive: all assays above

CCC(CC)C(=O)O
not listed: [10]
inactive: all other assays above

C=CC(=O)OCCOC(=O)C=C
active: [1] 27.3 µM | [3] 27.4 µM | [6] 27.2 µM
inactive: all other assays above

O=Cc1ccc(CO)o1
inactive: all assays above

CCCCCCCC/C=C\CCCCCCCC(=O)OCCO
inactive: all assays above

Cn1c(=O)[nH]c2ncn(C)c2c1=O
inactive: all assays above

CCCNC(=O)NS(=O)(=O)c1ccc(Cl)cc1
not listed: [10]
inactive: all other assays above

O=P(O)(O)Oc1ccccc1
not listed: [10]
inactive: all other assays above

COC(=O)c1ccc2cc(C(=O)OC)ccc2c1
not listed: [10]
inactive: all other assays above

CC(C)c1ccc2cc(C(C)C)ccc2c1
not listed: [10]
inactive: all other assays above

C=C(C)C(=O)OCCOc1ccccc1
not listed: [9] | [10]
inactive: all other assays above

CCOC(=O)c1ccc(N(C)C)cc1
not listed: [10]
inactive: all other assays above

Cc1ccc(OC(=O)CC(C)C)cc1
not listed: [10]
inactive: all other assays above

CCCCCCCCC(=O)OCC
inactive: all assays above

CCC(CO)CO
not listed: [10]
inactive: all other assays above

C[Si](C)(C)O[Si](O)(O)O
inactive: all assays above

Cc1cnc(NC(=O)C2=C(O)c3ccccc3S(=O)(=O)N2C)s1
inactive: all assays above

CCCCCCCC/C=C\CCCCCCCC(=O)O
inactive: all assays above

CCO[Si](C)(OCC)OCC
inactive: all assays above

COc1ccc(C(Cl)=C(c2ccc(OC)cc2)c2ccc(OC)cc2)cc1
active: [1] 21.8 µM
inactive: all other assays above

O=C1c2ccccc2C(=O)C1c1nc2ccccc2c(Br)c1O
active: [5] 6.37 µM | [7] 1.26 µM
inactive: all other assays above

CC1=NN(c2cc(S(=O)(=O)O)ccc2Cl)C(=O)C1N=Nc1ccccc1 (configuration not stated)
inactive: all assays above

Nc1ccc(N)c(Cl)c1
active: [1] 33.5 µM | [5] 2.65 µM
inactive: all other assays above

CC(C)(c1cc(Br)c(OCCO)c(Br)c1)c1cc(Br)c(OCCO)c(Br)c1
active: [3] 10.5 µM | [4] 44.5 µM | [6] 43.7 µM | [7] 44.2 µM
inactive: all other assays above

C[Si](C)(CCCN)O[Si](C)(C)CCCN
inactive: all assays above

OCCN(CCO)c1ccccc1
inactive: all assays above

O=S(=O)(O)c1cc(S(=O)(=O)O)c2ccc3c(S(=O)(=O)O)cc(S(=O)(=O)O)c4ccc1c2c43
inactive: all assays above

CC/C=C\C/C=C\C/C=C\CCCCCCCC(=O)O
active: [1] 100 µM | [3] 103 µM
inactive: all other assays above

c1ccc2c(c1)ccc1cc3c(ccc4ccccc43)cc12
active: [5] 0.18 µM | [7] 0.0767 µM
inactive: all other assays above

CC(=O)[C@@]1(O)CC[C@H]2[C@@H]3C[C@H](C)C4=CC(=O)C=C[C@]4(C)[C@@]3(F)[C@@H](O)C[C@@]21C
inactive: all assays above
